Gal4-VP16 FLuc: VP16 counterscreen qHTS for inhibitors of ROR gamma transcriptional activity; Drosophila S2 Gal4-VP16 UAS-luciferase, luminescence, 20 h; Potency, µM (titrated, usually from 53.6 µM), for the others: top-dose activity, negative = inhibition, usual class: inhibitors; hit rate 3.5% among 310,000; AID 2546, 2010;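 also: Gal4-VP16 expression switched on by copper sulfate through the metallothionein promoter; nearly all actives have a fitted effect of over 50% in size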
TDP1 cell CPT: qHTS for Inhibitors of human tyrosyl-DNA phosphodiesterase 1 (TDP1): qHTS in cells in presence of CPT; hit rate 12% among 420,000; Potency, µM (highest dose often 46.2 µM), for inactives: top-dose activity change, negative = growth inhibition, actives largely listed as inhibitors; chicken DT40 Tdp1-/-;hTDP1 cells + 20 nM CPT, ATP luminescence, 48 h; also: nearly all actives have a fitted effect of over 55% in size
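Cell growth measured by CellTiter-Glo luminescence after a minimum 48 h, 37 C compound exposure with 20 nM CPT in Tdp1-knockout DT40 cells stably expressing hTDP1, seeded 400/well; qHTS titration format.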
ELG1 repair inh: qHTS screen for small molecules that inhibit ELG1-dependent DNA repair in human embryonic kidney (HEK293T) cells expressing luciferase-tagged ELG1. HEK293T ELG1-luciferase reporter, luminescence, 16 h; DNA damage induced by 5-fluorouridine. AID 504467, 2011. hit rate 2.3% among 330,000. Potency, µM (doses to about 46.1 µM), without a hit: at the top dose activity change, negative = inhibition, hits mostly inhibitors; also: nearly all actives have a fitted effect of over 55% in size
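Step one: seed 2,000 cells per well. Step two: pin-transfer compound or DMSO alongside 5-fluorouridine. Step three: incubate 16 hr, 37 °C, 5% CO2. Step four: add ONE-Glo, wait 30 min, read luminescence.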
12-LOX inh: Primary qHTS assay for inhibitors of human arachidonate 12S-lipoxygenase (ALOX12): Round 2. Polyunsaturated fatty acid lipoxygenase ALOX12 (Homo sapiens), P18054. purified 12hLO, xylenol orange hydroperoxide absorbance. Potency, µM (highest dose often 108 µM), without a hit: at the highest dose activity change, negative = inhibition, usual class: inhibitors. hit rate 1.1% among 580,000. AID 1671190, 2021
Target sequence (P18054 whole entry, looked up): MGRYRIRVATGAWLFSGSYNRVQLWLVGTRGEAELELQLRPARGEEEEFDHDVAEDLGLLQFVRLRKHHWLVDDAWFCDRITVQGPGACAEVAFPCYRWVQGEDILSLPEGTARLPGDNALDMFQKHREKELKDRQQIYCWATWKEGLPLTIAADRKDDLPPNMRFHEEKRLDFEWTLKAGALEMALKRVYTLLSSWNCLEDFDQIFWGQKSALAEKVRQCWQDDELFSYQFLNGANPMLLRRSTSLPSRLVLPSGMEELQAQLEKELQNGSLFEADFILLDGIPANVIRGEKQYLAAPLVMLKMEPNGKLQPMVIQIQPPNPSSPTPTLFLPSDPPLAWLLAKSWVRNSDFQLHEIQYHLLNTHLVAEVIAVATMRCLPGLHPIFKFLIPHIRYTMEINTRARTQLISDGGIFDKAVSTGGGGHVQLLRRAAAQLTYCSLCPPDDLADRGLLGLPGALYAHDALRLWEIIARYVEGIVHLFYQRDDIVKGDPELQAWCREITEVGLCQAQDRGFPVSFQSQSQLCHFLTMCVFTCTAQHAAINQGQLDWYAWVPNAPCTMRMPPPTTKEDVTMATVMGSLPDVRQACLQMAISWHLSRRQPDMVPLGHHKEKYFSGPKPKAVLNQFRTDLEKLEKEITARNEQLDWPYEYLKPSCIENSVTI
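Hydroperoxide product was detected by ferrous iron/xylenol orange as the 573 to 405 nm absorbance ratio. Arachidonic acid at 40 uM (final) was turned over for 30 min at room temperature by 150 nM human 12hLO, pH 7.0 Hepes buffer, after 15 min compound preincubation.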
RORgamma inh: qHTS for inhibitors of ROR gamma transcriptional activity; hit rate 5.4% among 310,000; Potency, µM (doses to about 53.6 µM), inactives show top-dose activity change, negative = inhibition, actives largely listed as inhibitors; Drosophila S2 Gal4-RORgamma UAS-luciferase reporter, 20 h; also: nearly all actives have a fitted effect of over 60% in size
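Drosophila S2 cells stably expressing Gal4-DBD/mouse RORγ fusion under metallothionein promoter plus UAS-luciferase; compound 1 h, then 700 uM CuSO4 induction for 20 h at ambient temperature; inhibition read as reduced luminescence.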
TDP1 cell noCPT: qHTS for Inhibitors of human tyrosyl-DNA phosphodiesterase 1 (TDP1): qHTS in cells in absence of CPT; Potency, µM (titrated, usually from 46.2 µM), inactives show at the top dose activity change, negative = growth inhibition, hits mostly inhibitors; DT40 Tdp1-/- hTDP1 cells, no CPT, ATP luminescence, 48 h; hit rate 15% among 420,000; also: nearly all actives have a fitted effect of over 55% in size
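No-CPT arm: Tdp1-/-;hTDP1 DT40 cells (400/well) plus compounds, incubated ≥48 hr at 37 °C. Readout CellTiter-Glo luminescence.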
* = called active by the depositor; [ ] = another dose, or the depositor's remark. Shown are actives, neighbours in structure and some others; about 15% of the full set was active somewhere. Calls follow the shape of the dose curve; as a rule, active = well fitted curve in the direction sought with a large enough effect; inconclusive = small, poorly fitted or top-dose-only effect, or another doubt; inactive = no such curve, though single readings can be large; an effect the other way counts as inactive or inconclusive. % is scaled to controls: 0 for no effect and ±100 for the full control effect; potency is read from the fitted curve at half-maximal effect.

What do the screens show for `CCc1ccc(CNC(=O)c2c(C)oc3ncnc(N4CCOCC4)c23)cc1`?
TDP1 cell CPT: 13µM*; 12-LOX inh: -11%; TDP1 cell noCPT: inconclusive

What do the screens show for `Cc1ccc(C(=O)OCC(=O)c2cc(C)n(CC3CCCO3)c2C)cc1` (configuration not stated)?
Gal4-VP16 FLuc: 3%[10 µM]; TDP1 cell CPT: -3%; ELG1 repair inh: inconclusive; 12-LOX inh: -3%; RORgamma inh: inconclusive; TDP1 cell noCPT: inconclusive

How did COC(=O)[C@@]1(Cc2ccc(OC)cc2)[C@@H]2C(=CC(=O)[C@H]2CC(=O)C(=O)N2CCCC2)CN1C(=O)c1ccccc1 do in these assays?
Gal4-VP16 FLuc: 4µM*; TDP1 cell CPT: inconclusive; ELG1 repair inh: 15µM*; RORgamma inh: inconclusive; TDP1 cell noCPT: 16µM*

What do the screens show for `O=C1NC(c2ccc(Br)cc2)Nc2ccccc21` (configuration not stated)?
Gal4-VP16 FLuc: 3%; TDP1 cell CPT: 6.5µM*; ELG1 repair inh: inconclusive; 12-LOX inh: inconclusive; RORgamma inh: 32%; TDP1 cell noCPT: 3.7µM*

Results for Cc1onc(-c2c(F)cccc2Cl)c1C(=O)N1CCSCC1 ?
Gal4-VP16 FLuc: 5%; TDP1 cell CPT: -5%; ELG1 repair inh: -5%; 12-LOX inh: inconclusive; RORgamma inh: -15%; TDP1 cell noCPT: inconclusive

Results for CCNC(=S)NNC(=O)c1ccc(OC)cc1 ?
Gal4-VP16 FLuc: 0%; TDP1 cell CPT: -3%; ELG1 repair inh: -6%; 12-LOX inh: 5%; RORgamma inh: -1%; TDP1 cell noCPT: -5%

How did C#CCOCCOCCOCCNc1nc(N2CCN(C(=O)CCCCCCCCCCNC(=O)[C@@H](CCSC)n3cc(CCO)nn3)CC2)nc(N2CCN(C(=O)CCCCCCCCCCNC(=O)[C@H](CCSC)n3cc(CCO)nn3)CC2)n1 do in these assays?
TDP1 cell CPT: 6.5µM*; ELG1 repair inh: -4%; 12-LOX inh: 22%; TDP1 cell noCPT: inconclusive

How did CN1CCN(C(=S)NC(=O)c2ccco2)CC1 do in these assays?
Gal4-VP16 FLuc: 14µM*; TDP1 cell CPT: 1%; ELG1 repair inh: 7%; 12-LOX inh: inconclusive; RORgamma inh: 3.5µM*; TDP1 cell noCPT: 7%

Results for CCN(CC)CC(=O)N1c2ccccc2Sc2ccccc21 ?
Gal4-VP16 FLuc: -11%; TDP1 cell CPT: inconclusive; ELG1 repair inh: -3%; 12-LOX inh: -26%; RORgamma inh: 7%; TDP1 cell noCPT: -20%

How did COc1ccc(-n2ncc(C(=O)NC3CC3)c2C2CCN(C(=O)OC(C)(C)C)CC2)cc1 do in these assays?
Gal4-VP16 FLuc: -1%; TDP1 cell CPT: -20%; ELG1 repair inh: 4%; 12-LOX inh: 0%; RORgamma inh: 2%; TDP1 cell noCPT: -1%

How did C/C(=N\NC(=O)c1ccc(Cn2cc(Br)cn2)o1)c1cccc(NC(=O)C(C)C)c1 do in these assays?
Gal4-VP16 FLuc: 3%; TDP1 cell CPT: 3%; ELG1 repair inh: 5.8µM*; 12-LOX inh: -9%; RORgamma inh: 40%; TDP1 cell noCPT: inconclusive

What do the screens show for `COc1ccccc1NC(=O)COc1ccc(C(F)(F)F)cc1[N+](=O)[O-]`?
TDP1 cell CPT: inconclusive; 12-LOX inh: -8%; TDP1 cell noCPT: 18µM*

How did CCC1(C(=O)NCc2ccc(N3CCC(C)CC3)cc2)CCCCC(=O)N1 (configuration not stated) do in these assays?
12-LOX inh: 17%

Results for Cn1c(Sc2ncnc3sccc23)nnc1-c1ccc(F)cc1 ?
12-LOX inh: -9%
